# Source: PubChem BioAssay AID1159580 (chemical genetic matrix, 2015)
# Where “and” joins values, the source holds several entries; their conditions need not be identical. Equal values may be shown once. In all, about 5,500 compounds went through this assay and about 2,000 (36%) were called active. Inconclusive results (about 18%) are left out. This is one part of the list. A number with no mark means an inactive call. No stated cut-off is given here; in the data, active means normalized growth mostly below about 0.91 (no sharp cut-off); inconclusive means no clear call, values can overlap the other calls; inactive means mostly above about 0.92.
# Test: chemical genetic growth profiling, strain panel (AID 1159580);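 further: tested at 20 µM; growth read once vehicle control cultures reached saturation at 30 °C; 1 = growth at the plate median or of vehicle wells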
# Details: growth OD
smiles,measurement,setting,value
CNCCC=C1c2ccccc2CCc2ccccc21,normalized growth,"S. cerevisiae deletion strains, locus YJR075W, strain HOC1, stronger effect = lower value",1.02 and 0.976
same,normalized growth,"S. cerevisiae deletion strains, locus YKL009W, strain mrt4, stronger effect = lower value",1.01
same,normalized growth,"S. cerevisiae deletion strains, locus YKL068W, stronger effect = lower value",1
same,normalized growth,"S. cerevisiae deletion strains, locus YKL085W, strain MDH1 (second series), stronger effect = lower value",1
same,normalized growth,"S. cerevisiae deletion strains, locus YKL085W, strain MDH1, stronger effect = lower value",1
same,normalized growth,"S. cerevisiae deletion strains, locus YKL160W, strain elf1, stronger effect = lower value",0.943
same,normalized growth,"S. cerevisiae deletion strains, locus YKL190W, strain CNB1, stronger effect = lower value",1.01
same,normalized growth,"S. cerevisiae deletion strains, locus YKR001C, strain vps1, stronger effect = lower value",1.06
same,normalized growth,"S. cerevisiae deletion strains, locus YKR026C, strain gcn3, stronger effect = lower value",0.975
same,normalized growth,"S. cerevisiae deletion strains, locus YKR091W, strain srl3, stronger effect = lower value",0.973
same,normalized growth,"S. cerevisiae deletion strains, locus YLL001W, strain dnm1, stronger effect = lower value",0.988
same,normalized growth,"S. cerevisiae deletion strains, locus YLL026W, stronger effect = lower value",0.978
same,normalized growth,"S. cerevisiae deletion strains, locus YLL041C, strain sdh2, stronger effect = lower value",0.985
same,normalized growth,"S. cerevisiae deletion strains, locus YLR027C, strain aat2, stronger effect = lower value",0.967
same,normalized growth,"S. cerevisiae deletion strains, locus YLR039C, strain RIC1, stronger effect = lower value",1.1
same,normalized growth,"S. cerevisiae deletion strains, locus YLR058C, strain SHM2, stronger effect = lower value",1.02
same,normalized growth,"S. cerevisiae deletion strains, locus YLR102C, strain apc9, stronger effect = lower value",1.01
same,normalized growth,"S. cerevisiae deletion strains, locus YLR113W, strain HOG1, stronger effect = lower value",1
same,normalized growth,"S. cerevisiae deletion strains, locus YLR221C, strain rsa3, stronger effect = lower value",0.991
same,normalized growth,"S. cerevisiae deletion strains, locus YLR258W, strain gsy2, stronger effect = lower value",0.957
same,normalized growth,"S. cerevisiae deletion strains, locus YLR262C, strain YPT6 (second series), stronger effect = lower value",1.01
same,normalized growth,"S. cerevisiae deletion strains, locus YLR262C, strain YPT6, stronger effect = lower value",1.13
same,normalized growth,"S. cerevisiae deletion strains, locus YLR268W, strain sec22, stronger effect = lower value",1.08
same,normalized growth,"S. cerevisiae deletion strains, locus YLR320W, strain mms22, stronger effect = lower value",0.967
same,normalized growth,"S. cerevisiae deletion strains, locus YLR330W, strain CHS5, stronger effect = lower value",1.01
same,normalized growth,"S. cerevisiae deletion strains, locus YLR342W, strain FKS1 (second series), stronger effect = lower value",0.977
same,normalized growth,"S. cerevisiae deletion strains, locus YLR342W, strain FKS1, stronger effect = lower value",0.91
same,normalized growth,"S. cerevisiae deletion strains, locus YLR357W, strain rsc2, stronger effect = lower value",0.956
same,normalized growth,"S. cerevisiae deletion strains, locus YLR370C, strain arc18, stronger effect = lower value",0.975
same,normalized growth,"S. cerevisiae deletion strains, locus YLR371W, strain rom2, stronger effect = lower value",1.02
same,normalized growth,"S. cerevisiae deletion strains, locus YLR384C, strain iki3, stronger effect = lower value",0.979
same,normalized growth,"S. cerevisiae deletion strains, locus YLR418C, strain cdc73, stronger effect = lower value",1.01
same,normalized growth,"S. cerevisiae deletion strains, locus YML016C, strain PPZ1, stronger effect = lower value",1.01
same,normalized growth,"S. cerevisiae deletion strains, locus YML032C, strain rad52, stronger effect = lower value",1.06
same,normalized growth,"S. cerevisiae deletion strains, locus YML120C, strain ndi1, stronger effect = lower value",0.986
same,normalized growth,"S. cerevisiae deletion strains, locus YML124C, strain tub3, stronger effect = lower value",1.01
same,normalized growth,"S. cerevisiae deletion strains, locus YMR058W, strain fet3, stronger effect = lower value",0.964
same,normalized growth,"S. cerevisiae deletion strains, locus YMR078C, strain ctf18, stronger effect = lower value",1.02
same,normalized growth,"S. cerevisiae deletion strains, locus YMR125W, strain sto1, stronger effect = lower value",0.933
same,normalized growth,"S. cerevisiae deletion strains, locus YMR129W, stronger effect = lower value",0.976
same,normalized growth,"S. cerevisiae deletion strains, locus YMR205C, strain PFK2, stronger effect = lower value",0.98
same,normalized growth,"S. cerevisiae deletion strains, locus YMR223W, strain ubp8, stronger effect = lower value",0.989
same,normalized growth,"S. cerevisiae deletion strains, locus YMR231W, strain pep5, stronger effect = lower value",0.974
same,normalized growth,"S. cerevisiae deletion strains, locus YMR263W, strain SAP30, stronger effect = lower value",1.01
same,normalized growth,"S. cerevisiae deletion strains, locus YMR307W, strain GAS1, stronger effect = lower value",1.02
same,normalized growth,"S. cerevisiae deletion strains, locus YNL067W, strain RPL9B, stronger effect = lower value",1.02
same,normalized growth,"S. cerevisiae deletion strains, locus YNL071W, strain lat1, stronger effect = lower value",0.987
same,normalized growth,"S. cerevisiae deletion strains, locus YNL128W, strain TEP1, stronger effect = lower value",1.01 and 1.07
same,normalized growth,"S. cerevisiae deletion strains, locus YNL153C, strain GIM3, stronger effect = lower value",1.02 and 0.984
same,normalized growth,"S. cerevisiae deletion strains, locus YNL175C, strain NOP13, stronger effect = lower value",1
same,normalized growth,"S. cerevisiae deletion strains, locus YNL183C, strain NPR1, stronger effect = lower value",0.938
same,normalized growth,"S. cerevisiae deletion strains, locus YNL197C, strain WHI3, stronger effect = lower value",1.01
same,normalized growth,"S. cerevisiae deletion strains, locus YNL209W, strain ssb2, stronger effect = lower value",0.984
same,normalized growth,"S. cerevisiae deletion strains, locus YNL224C, strain SQS1, stronger effect = lower value",1.02
same,normalized growth,"S. cerevisiae deletion strains, locus YNL233W, strain BNI4, stronger effect = lower value",1.01
same,normalized growth,"S. cerevisiae deletion strains, locus YNL248C, strain rpa49, stronger effect = lower value",0.952
same,normalized growth,"S. cerevisiae deletion strains, locus YNL250W, strain rad50, stronger effect = lower value",1.01
same,normalized growth,"S. cerevisiae deletion strains, locus YNL271C, strain bni1, stronger effect = lower value",1.01
same,normalized growth,"S. cerevisiae deletion strains, locus YNL298W, strain CLA4, stronger effect = lower value",1.02
same,normalized growth,"S. cerevisiae deletion strains, locus YNL307C, strain MCK1, stronger effect = lower value",1.01
same,normalized growth,"S. cerevisiae deletion strains, locus YNL322C, strain KRE1 (second series), stronger effect = lower value",0.98
same,normalized growth,"S. cerevisiae deletion strains, locus YNL322C, strain KRE1, stronger effect = lower value",1.01 and 0.982
same,normalized growth,"S. cerevisiae deletion strains, locus YNR049C, strain mso1, stronger effect = lower value",0.98
same,normalized growth,"S. cerevisiae deletion strains, locus YNR052C, strain pop2, stronger effect = lower value",1.02
same,normalized growth,"S. cerevisiae deletion strains, locus YOL006C, strain TOP1, stronger effect = lower value",0.969
same,normalized growth,"S. cerevisiae deletion strains, locus YOL012C, strain htz1",0.912
same,normalized growth,"S. cerevisiae deletion strains, locus YOL147C, strain pex11, stronger effect = lower value",1.02
same,normalized growth,"S. cerevisiae deletion strains, locus YOR001W, strain rrp6, stronger effect = lower value",0.988
same,normalized growth,"S. cerevisiae deletion strains, locus YOR061W, strain CKA2, stronger effect = lower value",1.01
same,normalized growth,"S. cerevisiae deletion strains, locus YOR069W, strain VPS5, stronger effect = lower value",1.01
same,normalized growth,"S. cerevisiae deletion strains, locus YOR070C, strain gyp1, stronger effect = lower value",0.978
same,normalized growth,"S. cerevisiae deletion strains, locus YOR080W, strain dia2, stronger effect = lower value",0.967
same,normalized growth,"S. cerevisiae deletion strains, locus YOR083W, strain WHI5 (second series), stronger effect = lower value",1.01
same,normalized growth,"S. cerevisiae deletion strains, locus YOR083W, strain WHI5, stronger effect = lower value",0.898
same,normalized growth,"S. cerevisiae deletion strains, locus YOR106W, strain vam3, stronger effect = lower value",0.949
same,normalized growth,"S. cerevisiae deletion strains, locus YOR136W, strain idh2, stronger effect = lower value",1.01
same,normalized growth,"S. cerevisiae deletion strains, locus YOR144C, strain elg1, stronger effect = lower value",1.03
same,normalized growth,"S. cerevisiae deletion strains, locus YOR184W, strain ser1, stronger effect = lower value",1.04
same,normalized growth,"S. cerevisiae deletion strains, locus YOR231W, strain MKK1, stronger effect = lower value",1.01
same,normalized growth,"S. cerevisiae deletion strains, locus YOR265W, strain rbl2, stronger effect = lower value",0.989
same,normalized growth,"S. cerevisiae deletion strains, locus YOR270C, strain vph1, stronger effect = lower value",0.731 (active)
same,normalized growth,"S. cerevisiae deletion strains, locus YOR290C, strain snf2, stronger effect = lower value",0.928
same,normalized growth,"S. cerevisiae deletion strains, locus YOR316C, strain cot1, stronger effect = lower value",1.02
same,normalized growth,"S. cerevisiae deletion strains, locus YPL051W, strain arl3, stronger effect = lower value",0.956
same,normalized growth,"S. cerevisiae deletion strains, locus YPL055C, strain LGE1, stronger effect = lower value",1.05 and 0.967
same,normalized growth,"S. cerevisiae deletion strains, locus YPL078C, strain atp4, stronger effect = lower value",0.959
same,normalized growth,"S. cerevisiae deletion strains, locus YPL106C, strain sse1, stronger effect = lower value",0.983
same,normalized growth,"S. cerevisiae deletion strains, locus YPL240C, strain hsp82, stronger effect = lower value",1
same,normalized growth,"S. cerevisiae deletion strains, locus YPL241C, strain CIN2, stronger effect = lower value",1.01
same,normalized growth,"S. cerevisiae deletion strains, locus YPL256C, strain CLN2, stronger effect = lower value",0.962
same,normalized growth,"S. cerevisiae deletion strains, locus YPR119W, strain clb2, stronger effect = lower value",1.01
same,normalized growth,"S. cerevisiae deletion strains, locus YPR141C, strain kar3, stronger effect = lower value",1.01
same,normalized growth,"S. cerevisiae deletion strains, locus YPR163C, strain tif3, stronger effect = lower value",1.03
same,normalized growth,"S. cerevisiae deletion strains, locus YPR167C, strain met16, stronger effect = lower value",1.02
same,normalized growth,"S. cerevisiae deletion strains, strain wtn01, stronger effect = lower value",1.05
same,normalized growth,"S. cerevisiae strains, strain wild type, stronger effect = lower value",1.01
